Out of some 190,000 compounds screened, about 4,100 (2.2%) were called active. This is one part of a sample in which actives are shown more often than they occur. Unmarked numbers belong to inactive results.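 The calls were made as follows: active = thallium flux slope and its plate-corrected score both differing from the plate sample mean at a set confidence after two filtering rounds, in either direction; inactive = the rest.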
The molecules below were run against Solute carrier family 12 member 5 (Homo sapiens) (UniProt Q9H2X9) (assay: modulation of human KCC2 ion transport – cell-based, HEK293 KCC2, FluoZin-2 fluorescence, MLSMR, primary screen (AID 1456;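 also: slope of fluorescence scaled to starting intensity during 10 to 20 s after thallium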)). Details: KCC2 cells, thallium flux FluoZin-2 fluorescence; at 10 µM.
Sequence of Solute carrier family 12 member 5 (Homo sapiens) (Q9H2X9 whole entry, looked up): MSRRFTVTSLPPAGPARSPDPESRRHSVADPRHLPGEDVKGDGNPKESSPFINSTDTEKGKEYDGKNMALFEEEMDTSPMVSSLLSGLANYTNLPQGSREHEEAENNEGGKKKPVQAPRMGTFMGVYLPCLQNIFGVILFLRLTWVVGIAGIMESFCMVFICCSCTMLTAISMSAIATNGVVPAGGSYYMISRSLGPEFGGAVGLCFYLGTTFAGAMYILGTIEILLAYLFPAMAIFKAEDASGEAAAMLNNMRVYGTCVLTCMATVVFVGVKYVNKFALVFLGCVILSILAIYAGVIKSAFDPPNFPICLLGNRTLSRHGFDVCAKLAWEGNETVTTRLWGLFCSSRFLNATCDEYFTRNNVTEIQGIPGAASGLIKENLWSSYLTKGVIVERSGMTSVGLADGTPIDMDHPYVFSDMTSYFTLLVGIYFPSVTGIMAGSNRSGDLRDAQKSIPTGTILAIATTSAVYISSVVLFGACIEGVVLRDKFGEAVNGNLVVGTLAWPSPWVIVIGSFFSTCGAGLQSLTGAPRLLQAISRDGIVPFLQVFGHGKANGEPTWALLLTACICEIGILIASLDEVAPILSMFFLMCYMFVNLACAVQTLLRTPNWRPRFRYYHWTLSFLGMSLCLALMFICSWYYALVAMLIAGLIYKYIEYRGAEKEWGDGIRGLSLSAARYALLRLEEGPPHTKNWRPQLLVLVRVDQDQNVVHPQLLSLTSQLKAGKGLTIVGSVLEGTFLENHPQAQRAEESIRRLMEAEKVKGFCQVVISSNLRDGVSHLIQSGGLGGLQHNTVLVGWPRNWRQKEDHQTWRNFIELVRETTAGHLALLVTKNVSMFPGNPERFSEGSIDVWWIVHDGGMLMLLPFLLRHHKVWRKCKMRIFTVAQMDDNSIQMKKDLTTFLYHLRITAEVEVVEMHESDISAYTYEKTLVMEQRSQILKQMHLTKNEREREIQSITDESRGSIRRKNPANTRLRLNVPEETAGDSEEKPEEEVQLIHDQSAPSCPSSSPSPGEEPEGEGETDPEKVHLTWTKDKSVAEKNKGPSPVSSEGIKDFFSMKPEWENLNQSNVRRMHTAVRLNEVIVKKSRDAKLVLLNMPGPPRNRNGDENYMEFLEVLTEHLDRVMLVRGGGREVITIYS

Row | SMILES | B-score of Tl+ flux slope (higher = more flux/activation; lower = inhibition)
1 | CC(=O)N(OCc1ccc(OC(C)C)c(Cl)c1)C(C)=O | 0.219
2 | COc1ccc(C(=O)NN(C)c2nc(-c3ccccc3)cc(C)c2S(C)(=O)=O)cc1 | -2.92 (active)
3 | C/C(=N\NC(=S)Nc1ccc(C)cc1)c1cc2ccccc2o1 | 90.2 (active)
4 | Cn1c(=O)c2c(ncn2CCc2ccccc2)n(C)c1=O | -0.25
5 | CCn1c(O)c(N=NC(=O)c2cccc(S(=O)(=O)N3CCCCC3)c2)c2ccccc21 | -0.0952
6 | COc1ccc(NC(=O)COC(=O)c2ccc(NS(=O)(=O)/C=C/c3ccccc3)cc2)cc1 | 4.56 (active)
7 | Cn1nccc1NC(=O)Nc1ccc(OC(F)(F)F)cc1 | -0.213
8 | Cc1nc2ccccc2n1CC(=O)N/N=C/c1cccs1 | 0.629
9 | Cc1nnc(C)c2c(C)n(N)c(C)c12 | 0.198
10 | CC(C)CC(=O)NC(=S)NNC(=O)c1cccc([N+](=O)[O-])c1 | 0.86
11 | Cn1nccc1NS(=O)(=O)c1ccc(F)cc1 | 0.158
12 | Cc1cc(=O)[nH]c(SCC(N)=O)c1C#N | 0.485
13 | Cc1ccc(-c2cc(C(=O)N3CCc4ccccc4C3)no2)cc1 | 0.312
14 | CC(C)c1cc(CN2CCOCC2)cc(C(C)C)c1O | -0.911
15 | O=C(CCCN1C(=O)/C(=C\c2ccccc2)SC1=S)Nc1ccccc1O | 0.281
16 | COc1ccc(CCN2C(=O)N(c3ccc(OC)cc3)C(=O)C2CC(=O)Nc2ccc(OC)cc2)cc1 (stereo not given) | 0.0027
17 | Cc1nn(C)c(C(=O)NNC(=S)NC2CCCCC2)c1Cl | -0.0757
18 | CCC1=C/C(=C\c2ccc3c(c2)OCO3)C(=O)S1 | -8.87 (active)
19 | O=C(COc1ccccc1)N1CCN=C1SCc1cccc(F)c1 | 0.197
20 | CC(=O)c1sc(NC(=O)c2cccc3ccccc23)nc1C | 3.04
21 | Cn1c(CNc2nc(-c3ccccc3)cs2)nnc1SCC(=O)c1ccccc1 | -4.57 (active)
22 | COc1cc2c(cc1OC)C(/C=C/c1ccco1)=NCC2 | -1.64
23 | Oc1c(Cl)cc(Cl)c(Cl)c1Cc1c(O)c(Cl)cc(Cl)c1Cl | 19.9 (active)
24 | Cc1cc(OCCCN2CCN(Cc3ccccc3)CC2)ccc1[N+](=O)[O-] | -0.489

Row | SMILES | B-score of Tl+ flux slope (higher = more flux/activation; lower = inhibition)
25 | O=C(COc1ccccc1)NCc1ccc2c(c1)OCO2 | -0.24
26 | Cc1cc(C)cc(NS(=O)(=O)c2ccc(F)cc2)c1 | -0.00878
27 | c1ccc2c(c1)OCC(c1nn3cnnc3s1)O2 (stereo not given) | -0.604
28 | Cc1cccc(NC(=S)NC(=O)c2ccc(Br)o2)c1 | 143 (active)
29 | Cc1cc2cc(CN(Cc3cccs3)Cc3nnnn3CC3CCCO3)c(=O)[nH]c2cc1C (stereo not given) | -1.28
30 | CC(=O)Nc1ccc(/C=C/C(=O)c2ccccc2)cc1 | -1.42
31 | Cc1ccc(NNC(=O)C2CCC2)cc1C | 0.435
32 | O=C(NNc1cc(Cl)cc(Cl)c1)c1c(F)cccc1Cl | -0.755
33 | O=C(CSc1nnnn1-c1ccc(O)cc1)N1N=C(c2ccc3ccccc3c2)CC1c1ccccc1 (stereo not given) | 0.186
34 | Cc1cc(OCCCCOc2ccc(C#N)cc2)ccc1[N+](=O)[O-] | 2.16
35 | O=C(NC1CC1)c1ccc2c(c1)NC(=O)c1ccccc1S2 | -0.0671
36 | O=C1N(c2ccccc2)C(=Nc2ccccc2)SC12CC2 | -0.447
37 | S=C(Nc1ccc(Br)cc1Cl)NC1CCN(Cc2ccccc2)CC1 | -1.46
38 | NS(=O)(=O)c1ccc(NC(=S)Nc2ccc(Br)c(Cl)c2)cc1 | 0.559
39 | CC1CN(/C=C/C(=O)C(F)(F)F)CC(C)O1 (stereo not given) | 1.01
40 | O=C(Nc1ccccc1F)C1C2C=CC3(O2)C1C(=O)N(c1cccnc1)C3C(=O)NC1CCCCC1 (stereo not given) | -6.39 (active)
41 | CC(=O)Nc1ccc(S(=O)(=O)NC2(C(F)(F)F)C(=O)NC(C)=C2C#N)cc1 (stereo not given) | -0.983
42 | COc1cc2nc(Cl)nc(NCCO)c2cc1OC | 0.407
43 | C[C@@H](C(=O)N1CCNCC1)n1cc(CCC(=O)O)nn1 | 1.43
44 | COc1ccccc1-n1cnc2cc(NS(=O)(=O)c3ccccc3)ccc21 | -3.88 (active)
45 | CC(=O)NC(CC(=O)Nc1nccs1)c1ccccc1 (stereo not given) | 0.0448
46 | Cc1nn(-c2ccccc2)c2sc(C(=O)N(Cc3ccco3)C(C)C(=O)NC(C)(C)C)cc12 (stereo not given) | 8.53 (active)
47 | O=C(Cc1ccccc1)Nc1c(Cl)ccc2nsnc12 | 0.0149
48 | CC(C)N1CCC(=NNc2ccc([N+](=O)[O-])cc2S(=O)(=O)N2CCOCC2)CC1 | 0.0282

Row | SMILES | B-score of Tl+ flux slope (higher = more flux/activation; lower = inhibition)
49 | N#Cc1nc(-c2ccc(OCc3ccccc3)cc2)oc1NCCCN1CCOCC1 | 0.37
50 | Cc1ccc(N=Cc2c(O)cc(C)oc2=O)c(C)c1 | 1.91
51 | CCN(CC)S(=O)(=O)c1cccc(C(=O)Nc2ccccc2)c1 | 0.179
52 | COc1ccc(OC)c(S(=O)(=O)Nc2ccccc2F)c1 | 1.79
53 | CCNC(=S)N1CCN(C(=O)c2ccco2)CC1 | 0.133
54 | Cn1c2ccccc2c2cc(/C=C(\NC(=O)c3ccccc3)C(=O)NCC(=O)O)ccc21 | 0
55 | O=C(NNS(=O)(=O)Cc1ccccc1)c1ccc([N+](=O)[O-])cc1 | 0.00978
56 | COc1ccccc1N1CCN(C(=O)CSc2ncnc3c2cnn3-c2ccc(C)c(C)c2)CC1 | 5.99 (active)
57 | Cc1cc(N2CCN(c3ccc(F)cc3)CC2)n2ncnc2n1 | 0.197
58 | C/C(Cc1ccccc1)=N\NC(=O)CNC(=O)c1ccc2c(c1)OCCO2 | 0.0985
59 | CC(C)Cc1nc(Cl)c(C#N)c2c1CCC2 | -0.778
60 | CN(c1ccccn1)c1ncnc2[nH]ncc12 | 0.0938
61 | COCc1cc(=O)[nH]c(SC)n1 | -0.453
62 | O=C(NNc1ccccc1Cl)C(O)(c1cccc(C(F)(F)F)c1)c1cccc(C(F)(F)F)c1 | 14.9 (active)
63 | CCCOC(=O)CC1C(=O)NCCN1Cc1ccc(F)cc1 (stereo not given) | -4.12 (active)
64 | CCOC(=O)N/N=C/c1cccnc1 | 0.0775
65 | Brc1ccc(-c2n(-c3ccccn3)c3ccccc3[n+]2-c2ccccn2)cc1 | 1.55
66 | O=S(=O)(c1ccc(F)cc1)N1CCN(C(=S)NCc2ccco2)CC1 | -3.94 (active)
67 | CCOC(=O)c1c(C)oc(C)c(C(=O)OCC)c1=O | -0.18
68 | COc1ccc(N2C(=O)CC(Nc3ccc(F)cc3)C2=O)c([N+](=O)[O-])c1 (stereo not given) | -1.31
69 | Cc1cccc(C(=O)NC(=S)N2CCN(c3ccc([N+](=O)[O-])cc3)CC2)c1 | 1.26
70 | CCOC(=O)c1cccnc1NC(=O)c1ccncc1 | 0.477
71 | O=C(CNC(=O)c1ccc(-c2ccccc2)cc1)OCc1ccc(Cl)cc1 | 0.889
72 | CCOc1ccc2[nH]c(=O)c(CN(Cc3nnnn3Cc3ccccc3)CC3CCCO3)cc2c1 (stereo not given) | 0.154

Row | SMILES | B-score of Tl+ flux slope (higher = more flux/activation; lower = inhibition)
73 | O=C(COC(=O)c1ccccc1SCC(=O)NC1CCCCC1)NC1CCCCC1 | 0.427
74 | COc1ccc(S(=O)(=O)N(CC(=O)N/N=C/c2ccccc2C(=O)O)c2ccccc2OC)cc1 | 0.515
75 | COc1ccc(C)cc1S(=O)(=O)NCCc1ccccc1 | 0.198
76 | O=c1c(-c2ccc3c(c2)OCCO3)c(C(F)(F)F)oc2cc(O)cc(O)c12 | -2.89 (active)
77 | O=C(Nc1ccc2ccccc2c1)/C(=C/c1cccc(Br)c1)NC(=O)c1ccco1 | -1.51
78 | CC(=O)c1c(C)[nH]c(=S)c(C#N)c1-c1ccc(F)cc1 | 0.0246
79 | CCCc1nc2c(C)cc(-c3nc4ccccc4n3C)cc2n1Cc1ccc(-c2ccccc2C(=O)O)cc1 | -4.55 (active)
80 | CCCCCCCC(=O)OC(CN1CCCCCC1)CN1CCCC1=O (stereo not given) | -0.767
81 | CCNC(=S)Nc1ccc(OC(F)(F)F)cc1 | -0.759
82 | CN(C)S(=O)(=O)c1cccc(NC(=S)N/N=C/C(=O)c2ccccc2)c1 | 6.68 (active)
83 | Cc1nnc(Nc2ccccc2F)s1 | -0.881
84 | CCC1(C)Cc2c(sc3nc4n(c(=O)c23)CCCS4)CO1 (stereo not given) | -0.0542
85 | CCc1ccc(-n2c(SCc3cc(=O)n4cc(Br)ccc4n3)nc3[nH]ncc3c2=O)cc1 | -1.01
86 | COc1ccc(C(=O)/C=C/c2ccc(OC3CSC3)cc2)cc1 | 0.0132
87 | Cc1occc1C(=O)NNC(=S)NCC(C)C | -0.168
88 | Nn1c(SCc2ccccc2)nnc1C1CCCCC1 | 0.0386
89 | O=S(=O)(c1cccc(-c2nnc3n2CCCCC3)c1)N1CCOCC1 | -1.09
90 | CC(C)C[C@H](CO)Nc1nc(N(C)c2cccc(Cl)c2)c2ncn(C(C)C)c2n1 | -0.662
91 | COc1ccc(C)cc1S(=O)(=O)Nc1cccc(Cl)c1Cl | 2.43 (active)
92 | Cc1cc2c(=O)n(C)c(SCC(=O)c3cc4ccccc4o3)nc2s1 | 0.288
93 | COc1ccccc1/C=C/C=N/n1c(-c2ccc(Cl)cc2Cl)n[nH]c1=S | 11.5 (active)
94 | Cc1oc(-c2ccccc2F)nc1CS(=O)(=O)CC(=O)NCCCN(C)C1CCCCC1 | -0.282
95 | NNC(=O)c1oc2nc(-c3ccccc3)cc(-c3ccco3)c2c1N | 0.0896

Reference: PubChem BioAssay AID1456 (Vanderbilt High Throughput Screening Facility, 2008)
